± gives the standard deviation.
Tested on: MILI (PIWIL2) piRISC loaded with L1MC piRNA (26 nt)
Test: pre-steady-state target cleavage rate (min^-1); guide: L1MC piRNA 5'p-UAACUAAAUACUAUGCAAGCUGUAGG; MIWI and MILI are mouse PIWI proteins and EfPiwi is from a freshwater sponge; tags in brackets are library labels; higher = faster piRNA-guided slicing of the target
Conditions: auxiliary factor: 500 nM mouse GTSF1
Procedure, shortened: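 In HEPES–potassium acetate buffer at 33 °C, […] transcribed, DNA-blocked target RNA library was mixed with 1 nM active affinity-purified piRISC carrying one synthetic guide, with or without 500 nM GTSF1 partner protein, for 0–8 or 0–960 min. Uncleaved targets were sequenced and normalised to depth and to weakly complementary targets; three trials were pooled and k3 was capped at 0.0001 min^-1. The pre-steady-state cleavage rate followed from a burst-and-steady-state fit.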
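Further: 1 nM active piRISC with 0.1 nM target library at 33 °C single turnover.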

Going from UCCUGGAUGAGCUUGCGUAGUAUUUAGUUA to UCCUGGAUCAGCUUGCAUAGUUUUUAGUUA, the “pre-steady-state target cleavage rate” value falls from 0.119 ± 0.016 to 0.0479 ± 0.0086.

UCCUGGUACAGCAUGCAUUGUAUUUAGUUA and UCCUGGUAAAGCUUGCAUAGUAUUUAGUUA are within error of each other in “pre-steady-state target cleavage rate” value: 0.167 ± 0.016 for the first, 0.183 ± 0.017 for the second.

First: UCCUCUCUACAGCUUGCAUAGUAUUUAGUUA
Second: UCCUGGAUGUGGAUGCAUAGUAUUUAGUUA
The “pre-steady-state target cleavage rate” value of the first is higher: 0.28 ± 0.022 for the first, 0.092 ± 0.012 for the second.

UCCUGGAUCAGUCUUGCAUAGUAUUUAGUUA and UCCUGGUACAGCUUGCAUAGUAUUAAGUUA are within error of each other in “pre-steady-state target cleavage rate” value: 0.212 ± 0.016 for the first, 0.252 ± 0.041 for the second.

First: UCCUGGAUCAGCUUGCAUAGUAUUUAGUGUA
Second: UCCUGGAUGUGCUUUGCAUAGUAUUUAGUUA
The “pre-steady-state target cleavage rate” value of the first is higher: 0.271 ± 0.023 for the first, 0.157 ± 0.016 for the second.

Compared with UCCUGGUUGAGCUUGCAUAGUAUUUAGUUA, UCCUCGUACAGCUUGCAUAGUAUUUUGUUA is lower in “pre-steady-state target cleavage rate” value: 0.179 ± 0.017 for the first, 0.143 ± 0.016 for the second.

Going from UCCUCCUAGAGCUUGCAUAGUAUAUAGUUA to UCCUGGAUGAGCUUGCAUAGUAUGUUAGUUA, the “pre-steady-state target cleavage rate” value falls from 0.249 ± 0.029 to 0.157 ± 0.021.

Compared with UCCUGGAUCAGCUUGGCAUAGUAUUUAGUUA, UCCUGGUAGAGCUUGCAUAGUAUUUUGUUA is lower in “pre-steady-state target cleavage rate” value: 0.3 ± 0.061 for the first, 0.143 ± 0.03 for the second.

Going from UCCUGCAUCAGCUUGCAUAGUAUUUAGUAA to UCCUGGAUGUCGAUGCAUAGUAUUUAAGUUA, the “pre-steady-state target cleavage rate” value falls from 0.223 ± 0.019 to 0.145 ± 0.019.

Compared with UCCUGGAUCUAGCUUGCAUAGUAUUUAGUUA, UCCUGGAUCAGCUUGCAUAGUAUUUAUUUA is lower in “pre-steady-state target cleavage rate” value: 0.193 ± 0.021 for the first, 0.0819 ± 0.017 for the second.

Compared with UCCUGGAUGAGCUUGCAUAGUAUUUAGUAA, UCCUGCAUACAGCUUGCAUAGUAUUUAGUUA is higher in “pre-steady-state target cleavage rate” value: 0.218 ± 0.019 for the first, 0.554 ± 0.047 for the second.

Going from UCCUGCUACAGCUUGCUUAGUUUUUAGUUA to UCCUGCUACAGCUUGCAUGGUAUUUAGUUA, the “pre-steady-state target cleavage rate” value rises from 0.0712 ± 0.011 to 0.334 ± 0.018.

— the supplement of paper PMC10338343
